The record followed here is PubChem BioAssay AID1347418 (Sanford-Burnham Center for Chemical Genomics, 2020).

About 750 (58%) of roughly 1,300 compounds were called active. This is one part of the list. Unmarked numbers belong to inactive results.

What is called inhibition is the drop in the measured response relative to a control, in per cent.

The target in the assay is Sulfhydryl oxidase 1 (Homo sapiens) (UniProt O00391). The assay can be described thus: QSOX1 enzyme inhibitors, primary screen, biochemical, ROS-Glo H2O2 luminescence, HTS (AID 1347418). The settings on record: recombinant QSOX1, ROS-Glo H2O2 luminescence; at 12.5 µM; stronger effect = higher value; active = any value above zero.
Chain of Sulfhydryl oxidase 1 (Homo sapiens) (O00391 whole entry, looked up): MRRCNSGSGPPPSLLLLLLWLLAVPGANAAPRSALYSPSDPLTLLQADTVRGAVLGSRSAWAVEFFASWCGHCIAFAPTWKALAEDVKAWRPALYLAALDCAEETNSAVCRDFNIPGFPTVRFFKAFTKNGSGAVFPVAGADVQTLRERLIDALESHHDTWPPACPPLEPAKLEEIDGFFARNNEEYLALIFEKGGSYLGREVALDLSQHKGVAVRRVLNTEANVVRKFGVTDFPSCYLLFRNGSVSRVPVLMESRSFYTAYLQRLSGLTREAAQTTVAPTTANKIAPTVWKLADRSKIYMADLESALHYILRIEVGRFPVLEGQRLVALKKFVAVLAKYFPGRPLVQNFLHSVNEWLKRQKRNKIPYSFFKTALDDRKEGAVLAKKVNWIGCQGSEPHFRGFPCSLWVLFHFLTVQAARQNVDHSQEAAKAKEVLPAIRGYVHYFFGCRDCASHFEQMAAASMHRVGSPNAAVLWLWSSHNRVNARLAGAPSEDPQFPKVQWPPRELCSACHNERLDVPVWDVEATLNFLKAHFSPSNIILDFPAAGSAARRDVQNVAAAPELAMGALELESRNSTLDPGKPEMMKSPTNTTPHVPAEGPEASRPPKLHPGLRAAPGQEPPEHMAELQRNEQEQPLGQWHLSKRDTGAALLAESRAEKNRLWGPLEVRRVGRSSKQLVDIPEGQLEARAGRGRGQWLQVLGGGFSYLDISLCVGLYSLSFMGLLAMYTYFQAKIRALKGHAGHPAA
For the compound `NC(=O)c1ncn([C@@H]2O[C@H](CO)[C@@H](O)[C@H]2O)c1O`, the inhibition was -0.4%.
Consider `COc1ccc(/C=C/C(=O)Nc2ccccc2C(=O)O)cc1OC`, for which the inhibition is 23.4% (active).
The result for `CCn1cc(C(=O)O)c(=O)c2cc(F)c(N3CCNC(C)C3)c(F)c21` (stereo unspecified) reads -1.7%; that for `O=C(O)c1cc(=O)cc(C(=O)O)[nH]1`, -2%.
The result for `CCCCCN(CCCCC)C(=O)C(CCC(=O)O)NC(=O)c1ccc(Cl)c(Cl)c1` (stereo unspecified) reads 3% (active).
As for `CN(C)CCOC(=O)COc1ccc(Cl)cc1`, the figure is -2.9%.
For `OCCN1CCN(CCCN2c3ccccc3Sc3ccc(C(F)(F)F)cc32)CC1`, the inhibition was 43.6% (active).
As for `CCn1cc(C(=O)O)c(=O)c2cc3c(cc21)OCO3`, the figure is 2.6% (active); as for `CCCN(CCC)C(=O)C(CCC(=O)O)NC(=O)c1ccccc1` (stereo unspecified), -6.3%; as for `Cc1nc(N=NC2=[C+]C3=C(C=C([N+](=O)[O-])[C+]=C3S(=O)(=O)[O-])C(S(=O)(=O)[O-])=[C+]2)c(COP(=O)([O-])O)c(C=O)c1O`, 2.8% (active).
For the compound `N[C@@H](Cc1ccc(F)cc1)C(=O)O`, the inhibition is 0.8% (active).
In the case of `C=CCNc1ncnc2ccc(Br)cc12`, the inhibition was -1.1%.
With `O=P(O)(O)C(Cl)(Cl)P(=O)(O)O`, the inhibition is 5.2% (active).
For the compound `CCn1cc(C(=O)O)c(=O)c2ccc(C)nc21`, the inhibition is -5.8%.
As for `CN=c1nc(-c2ccccc2)n(-c2ccccc2)s1`, the figure is -4.5%; as for `CCN(CC)CCOC(=O)c1cc(Cl)c(N)cc1OC`, -5.7%; as for `CC(C)(Oc1ccc(C2CC2(Cl)Cl)cc1)C(=O)O` (stereo unspecified), 2.5% (active).
`O=C(c1ccc(OCCCc2cnc[nH]2)cc1)C1CC1`: the inhibition is -3.2%.
As for `O=C(O)C1=CC(=C(c2ccc(O)c(C(=O)O)c2)c2ccc(O)c(C(=O)O)c2)C=CC1=O`, the inhibition was 17.4% (active).
For the compound `CN1C(C(=O)Nc2ccccn2)=C(O)c2ccccc2S1(=O)=O`, the inhibition was -4.7%.
Consider `O=C(O)/C=C/c1cnc[nH]1`, for which the inhibition was 1% (active).
Regarding `CCCCCCCCc1ccc(-c2ccc(C(=O)O)cc2)cc1`, the inhibition is -5.7%.
`Clc1ccc2c(c1)C(N1CCNCC1)=Nc1ccccc1O2`: the inhibition was 2.5% (active).
With `CCCCCCCCCCC(C)(C)C(=O)Nc1c(OC)cc(OC)cc1OC`, the inhibition was -1%.
As for `N#C/C(=C\c1ccc(O)c(O)c1)C(=O)NCCCc1ccccc1`, the figure is 21% (active); as for `CC(N)(Cc1ccc(O)c(O)c1)C(=O)O` (stereo unspecified), 2.4% (active); as for `CC(C)c1ccc2c(c1)c(SC(C)(C)C)c(CC(C)(C)C(=O)O)n2Cc1ccc(Cl)cc1`, 8.9% (active).
As for `CCCCCCCCCCC/C=C\C(C)(C)/C=C\CCCC(=O)O`, the figure is 9.1% (active); as for `CCCCC#Cc1nc(NC)c2ncn([C@@H]3O[C@H](CO)C(O)[C@@H]3O)c2n1` (stereo partly specified), -4.5%; as for `NC1(C(=O)O)CCc2cc(C(=O)O)ccc21` (stereo unspecified), -2.9%.
As for `CN1CCCC1CCOC(C)(c1ccccc1)c1ccc(Cl)cc1` (stereo unspecified), the inhibition is 0.6% (active).
`O=C1NC(c2cccc([N+](=O)[O-])c2)=CCN1c1ccccc1O`: the inhibition was 3.1% (active).
With `Cc1nnc(SCC2=C(C(=O)O)N3C(=O)[C@@H](NC(=O)Cn4cnnn4)[C@H]3SC2)s1`, the inhibition is -3.9%.
Consider `O=C(NCCN1CCOCC1)c1ccc(Cl)cc1`, for which the inhibition is -3.4%.
Turning to `CC(Cc1ccc(O)c(O)c1)C(C)Cc1ccc(O)c(O)c1` (stereo unspecified), the inhibition was 45.8% (active).
As for `COC(=O)c1c(C)[nH]c(C)c1C(=O)c1ccccc1Cc1ccccc1`, the figure is 1.9% (active); as for `Clc1nccc2c1ccc1ccccc12`, -1.8%; as for `CCN(CC)CCn1c(=O)c(Cc2ccc(OC)cc2)nc2ccccc21`, 1.7% (active).
As for `CC(C)NC[C@H](O)COc1cccc2[nH]ccc12`, the figure is -0.8%; as for `Nc1nc(SCc2ccc([N+](=O)[O-])cc2)c2ncn([C@@H]3O[C@H](CO)[C@H](O)C3O)c2n1` (stereo partly specified), 4.9% (active).
Turning to `NS(=O)(=O)c1cc2c(cc1Cl)NCNS2(=O)=O`, the inhibition was -0.5%.
The result for `CS(=O)(=O)Nc1ccc([N+](=O)[O-])cc1Oc1ccccc1` reads -0.8%.
As for `O=C1N=C([O-])CN1/N=C/C1=C[C+]=C(c2ccc([N+](=O)[O-])cc2)O1`, the figure is 3.6% (active); as for `c1ccc(-c2ccccn2)nc1`, 7.3% (active); as for `NC(=NCc1ccccc1)NC(=O)c1nc(Cl)c(N)nc1N`, 4.4% (active).
Regarding `NC(=O)C1=C[N+](=C2OC(COP(=O)(O)OP(=O)([O-])OC[C@H]3O[C@@H](n4cnc5c(N)ncnc54)C(OP(=O)(O)O)[C@H]3O)C(O)C2O)C=CC1` (stereo partly specified), the inhibition was -0.9%.
The result for `NNCCc1ccccc1` reads -0.4%.
Consider `Oc1cc(O)c2c(c1)O[C@H](c1ccc(O)c(O)c1)[C@@H](O)C2`, for which the inhibition is 12.2% (active).
As for `O=C(O)c1cc2cc(F)ccc2[nH]1`, the figure is 6.8% (active); as for `Cc1ccc([N+](=O)[O-])cc1S(=O)(=O)N(C)C`, 9.9% (active).
As for `O=C(CCCCCN1CCN(c2ccccc2-c2ccccc2)CC1)NC1CCCc2ccccc21` (stereo unspecified), the figure is 2.4% (active).
In the case of `CN(C)CC/C=C1\c2ccccc2COc2ccccc21`, the inhibition is -3.1%.
As for `CCc1ccc2c(-c3cccc(Cl)c3)nc(=O)n(CC)c2n1`, the figure is -0.7%.
Take `O=C(c1ccc(F)cc1)C1CCN(CCn2c(=O)[nH]c3ccccc3c2=O)CC1`: the inhibition is 1.5% (active).
As for `N[C@H](C(=O)O)c1cc(O)cc(O)c1`, the figure is -6.1%.
As for `Cc1cn([C@H]2C=C[C@@H](CO)O2)c(=O)[nH]c1=O`, the figure is 0.2% (active).
As to `CN1CCN(C2=Nc3ccccc3Oc3ccc(Cl)cc32)CC1`, the inhibition is 1.9% (active).
As to `C=CCc1ccccc1OCC(O)CNC(C)C` (stereo unspecified), the inhibition was 6.4% (active).
Consider `CCCN(CC1CC1)c1nc(C)nc(Nc2c(Cl)cc(Cl)cc2Cl)c1Cl`, for which the inhibition was 0.1% (active).
As to `NCCC1CCCC(CCN)N1` (stereo unspecified), the inhibition was -5.7%.
The result for `OCCN(CCO)c1nc(N2CCCCC2)c2nc(N(CCO)CCO)nc(N3CCCCC3)c2n1` reads 46.4% (active); that for `CO/N=C(\C(=O)N[C@@H]1C(=O)N2C(C(=O)O)=C(CSc3nc(=O)c(O)nn3C)CSC12)c1csc(N)n1` (stereo partly specified), -1.9%.
Consider `CCN(CC)C(=S)SSC(=S)N(CC)CC`, for which the inhibition is 14.5% (active).
As for `Nc1nc2ccc(Cl)cc2c2nc(-c3ccco3)nn12`, the figure is -0.2%.
Take `NC(N)=NC(N)=Nc1cccc(Cl)c1`: the inhibition was 9.6% (active).
The result for `CC(N)=NCCCC[C@@H](N)C(=O)O` reads -0.6%.
As for `N[C@@H](Cn1ccc(=O)c(O)c1)C(=O)O`, the inhibition is -3.8%.
For the compound `C=CCc1cccc(/C=N/NC(=O)CN2CCN(Cc3ccccc3)CC2)c1O`, the inhibition is -3.2%.
As for `CC(C)C[C@H](NC(=O)[C@H](O)[C@H](N)Cc1ccccc1)C(=O)O`, the inhibition is 9.6% (active).
As for `C=C1C[C@@]23CC[C@H]4[C@@](C)(CCC[C@@]4(C)C(=O)OC4OC(CO)C(O)C(O)C4O)[C@@H]2CCC1(OC1OC(CO)C(O)C(O)C1OC1OC(CO)C(O)C(O)C1O)C3` (stereo partly specified), the figure is 5.4% (active); as for `CC12CC3CC(C)(C1)CC(N)(C3)C2`, 3.5% (active).
Consider `CN1Cc2sccc2C(c2ccc(O)c(O)c2)C1` (stereo unspecified), for which the inhibition was 23.4% (active).
As for `NC(N)=N/N=C/c1c(Cl)cccc1Cl`, the figure is -2.6%; as for `Nc1ccc(-c2nc3ccc(-c4nc5ccc(N)cc5[nH]4)cc3[nH]2)cc1`, 44.6% (active).
The result for `c1ccc(CN2CCC3(CCCc4ccccc43)CC2)cc1` reads 3.6% (active).
Turning to `Nc1nc(N)c2nc(CNc3ccc(C(=O)NC(CCC(=O)O)C(=O)O)cc3)cnc2n1` (stereo unspecified), the inhibition is 0.7% (active).
Regarding `CC(=O)Nc1nnc(S(N)(=O)=O)s1`, the inhibition is 0.8% (active).
As for `CN(C)CCC(c1ccc(Cl)cc1)c1ccccn1` (stereo unspecified), the figure is 2.8% (active); as for `N=C(N)SCCc1cnc[nH]1`, 2.7% (active); as for `C#CCN(C)Cc1ccccc1`, -0.7%.
The result for `CN1CCc2cc(NC(=O)Nc3cccnc3)ccc21` reads 7.1% (active); that for `Cc1cc(NC(=O)Nc2ccc3c(ccn3C)c2)sn1`, 4% (active).
The result for `O=C(O)C1=CCCNC1` reads -2.5%; that for `Cc1cn[nH]c1`, 1.9% (active); that for `C1COC(NC(C2CC2)C2CC2)=N1`, 0.6% (active).
On to `O=c1[nH]c(=S)[nH]c(-c2ccccc2)c1Cc1c(O)ccc2ccccc12`, for which the inhibition was 9% (active).
For `O=C(O)C1CCNCC1`, the inhibition is -2.2%.
On to `COc1ccc2c(c1)CCC1C2CC[C@@]2(C)C1CC[C@@H]2NCCCCCCN1C(=O)C=CC1=O` (stereo partly specified), for which the inhibition is -7.4%.
The result for `CC/C(=C(\c1ccccc1)c1ccc(OCCN(C)C)cc1)c1ccccc1` reads 2.2% (active); that for `CC(C)(Oc1ccc(CCNC(=O)c2ccc(Cl)cc2)cc1)C(=O)O`, -3.3%.
`Cc1oncc1C(=O)Nc1ccc(C(F)(F)F)cc1`: the inhibition is 6.7% (active).
As for `O=C(O)CN(CCN(CC(=O)O)CC(=O)O)CCN(CC(=O)O)CC(=O)O`, the figure is -5%.
On to `OC[C@H]1O[C@@H](n2cnc3c(NC4CCCCC4)ncnc32)[C@H](O)[C@@H]1O`, for which the inhibition was 4.8% (active).
As for `CCOC(=O)C(C)Oc1cccc2c(=O)n(CC(=O)Nc3ccc4c(c3)OCCO4)ccc12` (stereo unspecified), the figure is -3.2%; as for `CCCCCCCCCCCCCCC[C@H](O)[C@H](N)CO`, 7.8% (active); as for `O=C(O)[C@H]1NCCC[C@H]1C(=O)O`, -0.4%.
As for `O=c1c2ccccc2nc2n1CCc1c-2[nH]c2ccccc12`, the figure is 5% (active); as for `Nc1nc2ccc(OC(F)(F)F)cc2s1`, -3.9%; as for `CCC(=O)N1CCN(C(=O)c2ccccc2)CC1`, -5.7%.
As for `O=C(Nc1nc2ccccc2n1CCN1CCOCC1)c1cccc([N+](=O)[O-])c1`, the inhibition is 0.4% (active).
For `Cc1nc2n(c(=O)c1CCN1CCC(c3noc4cc(F)ccc34)CC1)CCCC2O` (stereo unspecified), the inhibition is 1.5% (active).
As to `NC1(C(=O)O)CC1`, the inhibition is 5.5% (active).
The result for `COc1ccccc1N1CCN(CCCNc2cc(=O)n(C)c(=O)n2C)CC1` reads 10.9% (active); that for `NC/C=C/C(=O)O`, -2.4%; that for `CCCn1c(=O)c(C)cn2nc(N)nc12`, 4.5% (active).
The result for `N#Cc1cc2nc(O)c(O)nc2cc1[N+](=O)[O-]` reads 0.9% (active).
